Laboratory results published in the supplement of paper PMC8728848.
This excerpt belongs to a sample that is enriched for the strongest signals.

Legend:
Assay in all cases: glycan array binding signal (z-score within array); higher = stronger binding
Conditions in all cases: glycan notation: IUPAC condensed, linker removed
[1] = biological target: GlcNAc(b1-3)Gal(b1-4)GlcNAc(b1-2)Man(a1-3)[GlcNAc(b1-3)Gal(b1-4)GlcNAc(b1-2)Man(a1-6)]Man(b1-4)GlcNAc(b1-4)GlcNAc
Summary of the method: (§1)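 Glycan array binding is given as a within-array Z-score, which can be read as non-binding when negative. The arrays, 3228 of them, came from the Consortium for Functional Glycomics database and were retained only where the protein sequence was available. Z-scores were averaged across arrays of the same protein sequence at different concentrations or buffers and across linkers.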

[2] = biological target: GlcNAc(b1-3)Gal(b1-4)GlcNAc(b1-3)Gal(b1-4)GlcNAc(b1-2)Man(a1-3)[GlcNAc(b1-3)Gal(b1-4)GlcNAc(b1-3)Gal(b1-4)GlcNAc(b1-2)Man(a1-6)]Man(b1-4)GlcNAc(b1-4)GlcNAc
Summary of the method: as §1

[3] = biological target: GlcNAc(b1-3)Gal(b1-4)GlcNAc(b1-6)[Gal(b1-3)]GalNAc
Summary of the method: as §1

[4] = biological target: GlcNAc(b1-3)Gal(b1-4)GlcNAc(b1-6)[GlcNAc(b1-3)Gal(b1-3)]GalNAc
Summary of the method: as §1

GlcNAc(b1-3)Man = biological target: GlcNAc(b1-3)Man
Summary of the method: as §1

[5] = biological target: GlcNAc(b1-4)GlcNAc(b1-4)GlcNAc(b1-4)GlcNAc(b1-4)GlcNAc(b1-4)GlcNAc
Summary of the method: as §1

[6] = biological target: GlcNAc6S(b1-3)Gal(b1-4)GlcNAc
Summary of the method: as §1

[7] = biological target: Man(a1-2)Man(a1-6)[Man(a1-3)]Man(a1-6)[Man(a1-2)Man(a1-2)Man(a1-3)]Man(b1-4)GlcNAc(b1-4)GlcNAc
Summary of the method: as §1

Man(b1-4)GlcNAc = biological target: Man(b1-4)GlcNAc
Summary of the method: as §1

Neu5Ac(a2-3)Gal = biological target: Neu5Ac(a2-3)Gal
Summary of the method: as §1

[8] = biological target: Neu5Ac(a2-3)Gal(b1-3)GalNAc6S
Summary of the method: as §1

[9] = biological target: Neu5Ac(a2-3)Gal(b1-3)GlcNAc(b1-2)[Neu5Ac(a2-3)Gal(b1-3)GlcNAc(b1-4)]Man(a1-6)[Neu5Ac(a2-3)Gal(b1-3)GlcNAc(b1-2)Man(a1-3)]Man(b1-4)GlcNAc(b1-4)GlcNAc
Summary of the method: as §1

[10] = biological target: Neu5Ac(a2-3)Gal(b1-3)GlcNAc(b1-3)Gal(b1-3)GlcNAc
Summary of the method: as §1

[11] = biological target: Neu5Ac(a2-3)Gal(b1-3)GlcNAc(b1-6)GalNAc
Summary of the method: as §1

[12] = biological target: Neu5Ac(a2-3)Gal(b1-3)[Fuc(a1-4)]GlcNAc(b1-3)Gal(b1-4)[Fuc(a1-3)]GlcNAc
Summary of the method: as §1

Neu5Ac(a2-3)Gal(b1-4)Glc = biological target: Neu5Ac(a2-3)Gal(b1-4)Glc
Summary of the method: as §1

[13] = biological target: Neu5Ac(a2-3)Gal(b1-4)GlcNAc(b1-2)[Neu5Ac(a2-3)Gal(b1-4)GlcNAc(b1-4)]Man(a1-3)[GlcNAc(b1-4)][Neu5Ac(a2-3)Gal(b1-4)GlcNAc(b1-4)Man(a1-6)]Man(b1-4)GlcNAc(b1-4)GlcNAc
Summary of the method: as §1

[14] = biological target: Neu5Ac(a2-3)Gal(b1-4)GlcNAc(b1-6)[Neu5Ac(a2-3)Gal(b1-3)]GalNAc
Summary of the method: as §1

[15] = biological target: Neu5Ac(a2-3)Gal(b1-4)[Fuc(a1-3)]GlcNAc(b1-3)Gal(b1-4)GlcNAc
Summary of the method: as §1

[16] = biological target: Neu5Ac(a2-3)Gal(b1-4)[Fuc(a1-3)]GlcNAc(b1-3)Gal(b1-4)[Fuc(a1-3)]GlcNAc(b1-3)Gal(b1-4)[Fuc(a1-3)]GlcNAc
Summary of the method: as §1

[17] = biological target: Neu5Ac(a2-3)Gal(b1-4)[Fuc(a1-3)]GlcNAc(b1-3)GalNAc
Summary of the method: as §1

[18] = biological target: Neu5Ac(a2-6)Gal(b1-3)GlcNAc(b1-3)[Gal(b1-4)GlcNAc(b1-6)]Gal(b1-4)Glc
Summary of the method: as §1

[19] = biological target: Neu5Ac(a2-6)Gal(b1-4)GlcNAc(b1-2)Man(a1-6)[Gal(b1-4)GlcNAc(b1-2)Man(a1-3)]Man(b1-4)GlcNAc(b1-4)GlcNAc
Summary of the method: as §1

[20] = biological target: Neu5Ac(a2-6)Gal(b1-4)GlcNAc(b1-3)Gal(b1-4)GlcNAc(b1-3)Gal(b1-4)GlcNAc
Summary of the method: as §1

[21] = biological target: Neu5Ac(a2-6)Gal(b1-4)GlcNAc(b1-3)Gal(b1-4)[Fuc(a1-3)]GlcNAc(b1-3)Gal(b1-4)[Fuc(a1-3)]GlcNAc
Summary of the method: as §1

[22] = biological target: Neu5Ac(a2-8)Neu5Ac(a2-8)Neu5Ac(a2-3)[GalNAc(b1-4)]Gal(b1-4)Glc
Summary of the method: as §1

[23] = biological target: Neu5Ac(a2-8)Neu5Ac(a2-8)Neu5Ac(a2-8)Neu5Ac(a2-3)[GalNAc(b1-4)]Gal(b1-4)Glc
Summary of the method: as §1

[24] = biological target: Neu5Ac(a2-8)Neu5Gc(a2-3)Gal(b1-4)GlcNAc
Summary of the method: as §1

[25] = biological target: Neu5Gc(a2-3)Gal(b1-3)GlcNAc
Summary of the method: as §1

B1: LF82 (Escherichia coli) (protein)
chain: ADWGPCRTASGDPFIFVTSFTKNIQNPTDNVTGQTYPDFYQWALGDKYSGVCECPSPNPTEARPTLYKTESTLAAGHNSTYFKITNNLEVSTRVYIANVGNVQVPFINKSNSQPGRECDQPTFGWTTGSKGQLSLYIAKPFVGEQNIPQTIIVSVFGTKKENVYSSVPISQVLLSGKVTVTQGCELAAGTSLDIDFGEYQAHDFKGRTGQPPQNVQKIQKELTFNCTNISDGVHIYLSLEGTPNAAYPSAISLGNADVGAVIEDGKGNILKPNDSNSLLEMNPGSLYEYVKRKVTTTITAYPVSTTGKLPAAGDYSGVATMHVELDGGGGGGGGGGATTDLGAKGTLKFSLKISQGHHHHHH
- glycan array binding signal (z-score) [1]: -0.713
- glycan array binding signal (z-score) [2]: 1.79
- glycan array binding signal (z-score) [3]: -0.509
- glycan array binding signal (z-score) [4]: 0.416
- glycan array binding signal (z-score) (GlcNAc(b1-3)Man): 0.644
- glycan array binding signal (z-score) [5]: -1.17
- glycan array binding signal (z-score) [6]: -0.173
- glycan array binding signal (z-score) [7]: 0.244
- glycan array binding signal (z-score) (Man(b1-4)GlcNAc): 0.456
- glycan array binding signal (z-score) (Neu5Ac(a2-3)Gal): 0.191
- glycan array binding signal (z-score) [8]: 0.435
- glycan array binding signal (z-score) [9]: 4.88
- glycan array binding signal (z-score) [10]: -0.469
- glycan array binding signal (z-score) [11]: -0.373
- glycan array binding signal (z-score) [12]: -0.501
- glycan array binding signal (z-score) (Neu5Ac(a2-3)Gal(b1-4)Glc): 0.503
- glycan array binding signal (z-score) [13]: 2.08
- glycan array binding signal (z-score) [14]: -0.112
- glycan array binding signal (z-score) [15]: 0.281
- glycan array binding signal (z-score) [16]: 0.12
- glycan array binding signal (z-score) [17]: 0.56
- glycan array binding signal (z-score) [18]: 2.17
- glycan array binding signal (z-score) [19]: 0.283
- glycan array binding signal (z-score) [20]: 0.668
- glycan array binding signal (z-score) [21]: 0.159
- glycan array binding signal (z-score) [22]: -0.553
- glycan array binding signal (z-score) [23]: 2.59
- glycan array binding signal (z-score) [24]: -0.211
- glycan array binding signal (z-score) [25]: 3.85
